The text below walks through data of PubChem BioAssay.

Experiment [1] can be described thus: reducers of endogenous Her2 protein level, primary screen, SKBR3 breast tumor cells, AlphaScreen, ATP viability (AID 461;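 active = Her2 level under about 52% in both replicate screens, with viability over 70% of control, limit read from the data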;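 as to Her2 level: lower value means less Her2 protein in the cells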;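 as to viability: percent of carrier control wells set as 100% viability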). The conditions noted are these: 18-24 h, measured here: SKBR3 viability, ATP luminescence, at 10 µM. For orientation: Bead proximity is the source of the signal in Alpha formats.
The target of experiment [2] is Receptor tyrosine-protein kinase erbB-2 (Homo sapiens) (UniProt P04626). Described as above. The conditions noted are these: 18-24 h, at 10 µM, stronger effect = lower value.
Sequence of Receptor tyrosine-protein kinase erbB-2 (Homo sapiens) (P04626 whole entry, looked up): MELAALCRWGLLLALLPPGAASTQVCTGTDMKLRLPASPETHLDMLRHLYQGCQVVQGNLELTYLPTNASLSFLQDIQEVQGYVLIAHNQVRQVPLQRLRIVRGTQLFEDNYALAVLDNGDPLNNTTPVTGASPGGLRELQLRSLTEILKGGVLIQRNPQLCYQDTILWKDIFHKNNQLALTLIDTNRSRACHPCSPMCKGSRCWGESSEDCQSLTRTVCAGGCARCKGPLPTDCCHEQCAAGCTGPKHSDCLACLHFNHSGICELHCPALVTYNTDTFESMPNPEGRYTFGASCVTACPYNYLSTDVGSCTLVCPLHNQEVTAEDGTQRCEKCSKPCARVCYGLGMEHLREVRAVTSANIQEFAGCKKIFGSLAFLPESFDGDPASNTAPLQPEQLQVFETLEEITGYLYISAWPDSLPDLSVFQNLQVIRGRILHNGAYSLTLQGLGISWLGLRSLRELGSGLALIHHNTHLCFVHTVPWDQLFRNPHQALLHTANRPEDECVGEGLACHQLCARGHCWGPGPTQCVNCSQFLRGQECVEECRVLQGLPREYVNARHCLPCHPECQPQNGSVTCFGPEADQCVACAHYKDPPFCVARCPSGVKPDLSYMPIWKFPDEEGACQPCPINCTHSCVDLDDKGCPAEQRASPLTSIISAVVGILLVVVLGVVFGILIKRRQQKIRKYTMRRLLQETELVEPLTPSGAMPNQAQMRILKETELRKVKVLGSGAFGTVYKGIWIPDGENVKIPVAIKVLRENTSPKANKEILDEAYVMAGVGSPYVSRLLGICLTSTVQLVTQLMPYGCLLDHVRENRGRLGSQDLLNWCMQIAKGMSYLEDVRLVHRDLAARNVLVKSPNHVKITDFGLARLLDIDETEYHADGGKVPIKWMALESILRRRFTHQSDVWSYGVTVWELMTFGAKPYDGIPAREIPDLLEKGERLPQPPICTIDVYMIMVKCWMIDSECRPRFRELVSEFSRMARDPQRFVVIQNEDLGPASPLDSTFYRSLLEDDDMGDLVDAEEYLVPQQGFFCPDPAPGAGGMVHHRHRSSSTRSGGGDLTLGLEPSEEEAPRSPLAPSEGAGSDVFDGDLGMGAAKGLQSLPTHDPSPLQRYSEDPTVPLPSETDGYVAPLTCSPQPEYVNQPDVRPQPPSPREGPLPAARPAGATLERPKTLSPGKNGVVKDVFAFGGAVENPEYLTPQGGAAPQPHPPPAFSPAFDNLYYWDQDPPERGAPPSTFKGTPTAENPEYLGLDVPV
The nature of experiment [3]: SK-BR-3 cell growth inhibitors, pilot screen, 24 h, human (AID 572;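 active = viability at or below 10% of carrier control in both of two separate runs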;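 also: compound exposure lasted between 18 and 24 h rather than exactly 24 h; 100% = carrier-treated control wells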). The conditions noted are these: SK-BR-3 viability, CellTiter-Glo luminescence, at 10 µM, stronger effect = lower value. (In general: In ATP-based viability assays light output follows the ATP content of the culture.)
A short description of experiment [4]: HUVEC growth inhibition – cell-based, human, primary screen (AID 575;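 active = viability at or below 30% in both replicate assays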;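 also: 100% = median of untreated cell wells with 0.1% DMSO on each plate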). The conditions noted are these: HUVEC proliferation, CellTiter-Glo luminescence, 72 h; at 10 µM; stronger effect = lower value.
A short description of experiment [5]: growth inhibitors of H69AR lung tumor, primary screen, human, duplicate replicates (AID 580).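 Also: 100% = mean luminescence of untreated wells and 0% = no signal.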 Particulars: H69AR lung tumor cells viability, ATP luminescence, 72 h; at 10 µM; stronger effect = lower value.
A short description of experiment [6]: reversal of MRP1-mediated doxorubicin resistance, pilot screen, H69AR cells, doxorubicin co-treatment (AID 601;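 active = viability loss from added drug above about 55%, and viability with drug at most 40%, in both replicates, limit read from the data, passing the limit was not always enough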). The conditions noted are these: CellTiter-Glo, 72 h, at 10 µM; for differential viability (reversal): stronger effect = higher value.
The nature of experiment [7]: 384-well plate pilot, post-Golgi transport modulator project, inhibition of yeast transport mutant growth (AID 636; in the data active = inhibition above about 31%). The conditions noted are these: absorbance 615 nm, about 18 h, stronger effect = higher value.
Experiment [8] can be described thus: growth suppression of yeast trafficking mutant, preliminary HTS, modulators of trafficking downstream of Golgi apparatus project, 1536-format plate, OD 615 nm (AID 637; in the data active = inhibition above about 30%). Particulars: yeast transport mutant growth, absorbance 615 nm, 18 h; stronger effect = higher value.
Experiment [9] is described as follows: OD615 S. cerevisiae growth inhibition, permissive medium, pilot counter-assay, permissive growth control for S. cerevisiae lifespan shortening project (AID 705;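 active = growth inhibition above 25% in both replicates, a cutoff set 3 SD above the mean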). The conditions noted are these: OD615, 24 h, at 10 µM, stronger effect = higher value.
A short description of experiment [10]: Restrictive medium S. cerevisiae growth inhibition, OD615, pilot screen of yeast lifespan reduction project, restrictive growth control (AID 706;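 active = growth inhibition above a set limit, 3 SD over mean compound inhibition, in both replicates, cut at about 43% in these data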;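 also: modified DeaD lifespan yeast strain shifted to restrictive glucose medium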). The conditions noted are these: OD615, 48 h, at 10 µM, stronger effect = higher value.
Experiment [11] can be described thus: viability gain of MRP-1-high H69AR cells under doxorubicin, pilot screen, MRP-1 activator project, CellTiter-Glo, duplicate (AID 807;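 active = viability increase at or above a cutoff of the median across tested compounds plus 3 SD, cut at about 8.5% in these data, passing the limit was not always enough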;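 also: compound pretreatment 18-22 h then 72 h combined with doxorubicin; 0% = doxorubicin alone and 100% = vehicle without doxorubicin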). The conditions noted are these: H69AR viability with doxorubicin, CellTiter-Glo luminescence; at 10 µM; stronger effect = higher value.
The nature of experiment [12]: growth suppression of beta-catenin knockout HCT116, pilot screen, human colon tumor cells (AID 823;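 active = cell viability at or below a set limit in both duplicate runs, the limit being the all-compound median minus 4 SD, cut at about 23% in these data, passing the limit was not always enough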;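 also: 0% = wells killed by 20 µM Hyamine and 100% = untreated DMSO cell wells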). The conditions noted are these: CellTiter-Glo, 60 h, at 10 µM, stronger effect = lower value.
Experiment [13] is described as follows: growth suppression of PTEN-deleted HCT116, pilot screen, cell-based, HCT116 clonal line, CellTiter-Glo (AID 824;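 active = viability at or below 27.92% in each of two runs, the all-compound median minus 4 SD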;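 also: 0% = 20 µM Hyamine control and 100% = vehicle cell control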). Particulars: 60 h, at 10 µM, stronger effect = lower value.
Experiment [14] is described as follows: inhibitors of the yeast RAM network, pilot screen, dse1pr::URA3 reporter, 5-FOA selection (AID 869;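 active = inhibition over a set limit, the all-compound mean plus 3 SD, in both replicate runs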;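 also: 0% = DMSO wells with no growth and 100% = 10 µM 1-NA-PP1 with full growth; RAM network block rescues cells from 5-FOA so hits raise OD615 growth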). The conditions noted are these: S. cerevisiae dse1pr::URA3 5-FOA growth, OD615, 2 d; at 10 µM; stronger effect = higher value; strain carries analog-sensitive mutant Cbk1 kinase.
Experiment [15] can be described thus: RAM signaling pathway blockade in yeast – S. cerevisiae, Pdr1DBD-CYC8 efflux-inhibited sensitized strain, primary screen (AID 1298;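 active = RAM network inhibition above 8.4% in each of two replicates, 3 SD over the compound average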;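 also: 0% = DMSO untreated cells without growth and 100% = 10 µM 1-NA-PP1 full growth; higher means more yeast growth rescued from 5-FOA killing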). Particulars: S. cerevisiae cbk1-as DSE1-URA3 strain, 5-FOA growth OD615, 2 d; at 50 µM; stronger effect = higher value.
The mark [16] stands for this setting: H69AR cells + 2 uM doxorubicin, measured here: viability with 2 uM doxorubicin, stronger effect = lower value.
The mark [17] stands for this setting: H69AR cells, compound alone cytotoxicity.

Inconclusive results are not listed. Active and inactive are the calls of the source.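 The calls were made as follows, unless noted: active = viability at or under a set limit in both replicates, limit being median viability minus 3 SD (cut at about 48% in these data, passing the limit was not always enough); inconclusive = at or under the limit in just one replicate; inactive = at or above the limit in both replicates.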

On to `CC(C)OC(=O)c1ccc(OC(=O)c2cccnc2)cc1`, for which the viability (as a rule, a read-out of living cells in per cent, often relative to untreated cells) was 91.5% in experiment [1]; 91.5% (inactive) in experiment [3]; 102% (inactive) in [4]; 106% (inactive) in experiment [5]; 94.6% in experiment [6] (setting [16]); 106% in experiment [6] (setting [17]). For the same compound, the viability in [12] is 92.9% (inactive); in [13], 91.3% (inactive). In addition, the Her2 level in experiment [2] is 100% (inactive). The differential viability (reversal) in [6] (H69AR cells + 2 uM doxorubicin) was 11.3% (inactive). Moreover, the inhibition (as a rule, the relative decrease from the control value, in per cent) in experiment [7] was 3.65% (inactive); in experiment [8] it was -3.44% (inactive); in [14] it was 2.02% (inactive). For the same compound, the growth inhibition was 2.51% (inactive) in [9] and 12.6% (inactive) in experiment [10]. In addition, in [11], the viability increase was -2.98% (inactive). For the same compound, the RAM network inhibition in [15] is 2.34% (inactive).

Turning to `Cc1occc1C(=O)N1CCN(c2ncccn2)CC1`, the viability in experiment [1] is 87%; in experiment [3] it was 87% (inactive); in experiment [4], 99.6% (inactive); in [5], 95.8% (inactive); in experiment [6] (setting [16]), 86.9%; in experiment [6] (setting [17]) it was 95.8%. Further, the viability in [12] was 101% (inactive); in [13] it was 91.9% (inactive). The Her2 level in experiment [2] was 118% (inactive). Further, the differential viability (reversal) in experiment [6] (H69AR cells + 2 uM doxorubicin) is 8.91% (inactive). Also, the inhibition in experiment [7] is 2.56% (inactive); in experiment [8] it was -5.83% (inactive); in experiment [14], 1.98% (inactive). The growth inhibition in experiment [9] was -15.2% (inactive); in experiment [10] it was -1.04% (inactive). The viability increase in [11] is -0.73% (inactive). Also, in experiment [15], the RAM network inhibition was 1.89% (inactive).

Consider `O=c1c2ccccc2nc2n1CCN2`, for which the viability in experiment [1] is 84%; in experiment [3] it was 84% (inactive); in experiment [4], 91.9% (inactive); in [5] it was 109% (inactive); in experiment [6] (setting [16]) it was 83.3%; in experiment [6] (setting [17]), 109%. Also, the viability is 101% (inactive) in experiment [12] and 104% (inactive) in experiment [13]. The Her2 level in [2] is 95.5% (inactive). Also, the differential viability (reversal) in [6] (H69AR cells + 2 uM doxorubicin) is 26.2% (inactive). The inhibition in [7] was -0.93% (inactive); in [8], 5.16% (inactive); in [14], 1.84% (inactive). The growth inhibition was -3.22% (inactive) in experiment [9] and -1.61% (inactive) in [10]. In addition, in [11], the viability increase was 0.22% (inactive). In addition, in [15], the RAM network inhibition is -0.47% (inactive).

In the case of `CCSc1nnc(N2C(=O)CC(c3ccsc3)C3=C2CC(C)(C)CC3=O)s1` (stereo not drawn), the viability in [1] was 89%; in experiment [3], 89% (inactive); in [4], 81.3% (inactive); in experiment [5] it was 89% (inactive); in experiment [6] (setting [16]) it was 104%; in experiment [6] (setting [17]), 89%. Further, the viability is 103% (inactive) in [12] and 94.9% (inactive) in experiment [13]. In [2], the Her2 level is 108% (inactive). In addition, the differential viability (reversal) in experiment [6] (H69AR cells + 2 uM doxorubicin) was -15% (inactive). Moreover, the values for the inhibition in experiment [7], in [8] and in experiment [14] were -6.67% (inactive), 9.5% (inactive) and 0.195% (inactive), respectively. For the same compound, the growth inhibition in experiment [9] is 2.55% (inactive); in experiment [10], 0.01% (inactive). For the same compound, the viability increase in experiment [11] is -1.55% (inactive). Besides, the RAM network inhibition in experiment [15] was 3.19% (inactive).

As to `CSc1cccc(NS(=O)(=O)c2ccccc2)c1`, the viability is 78.5% in experiment [1]; 78.5% (inactive) in experiment [3]; 107% (inactive) in experiment [4]; 88.7% (inactive) in experiment [5]; 87.7% in [6] (setting [16]); 88.7% in experiment [6] (setting [17]). Besides, the viability in experiment [12] is 92.1% (inactive); in experiment [13], 95% (inactive). Also, the Her2 level in experiment [2] is 88% (inactive). For the same compound, in experiment [6] (H69AR cells + 2 uM doxorubicin), the differential viability (reversal) is 1.02% (inactive). The results for the inhibition in experiment [7], in [8] and in experiment [14] were -0.9% (inactive), -5.33% (inactive) and 0.96% (inactive), respectively. Moreover, the growth inhibition was -0.535% (inactive) in experiment [9] and 3.39% (inactive) in experiment [10]. For the same compound, the viability increase in experiment [11] was 0.44% (inactive). For the same compound, the RAM network inhibition in experiment [15] was 0.21% (inactive).

Take `Cc1cc(NC(=O)c2cccc(S(=O)(=O)N3CC(c4ccccc4)CC3=O)c2)no1` (stereo not drawn): the viability in experiment [1] is 92%; in experiment [3], 92% (inactive); in experiment [4], 98.8% (inactive); in experiment [5], 97.6% (inactive); in experiment [6] (setting [16]), 91.3%; in experiment [6] (setting [17]) it was 97.6%. Besides, the viability is 96.8% (inactive) in experiment [12] and 90.5% (inactive) in [13]. The Her2 level in experiment [2] is 97.5% (inactive). Moreover, in experiment [6] (H69AR cells + 2 uM doxorubicin), the differential viability (reversal) was 6.25% (inactive). The inhibition is -6.4% (inactive) in [7], 3.33% (inactive) in experiment [8] and 1.83% (inactive) in [14]. Besides, the values for the growth inhibition in [9] and in [10] were -15.3% (inactive) and -8.59% (inactive), respectively. Further, the viability increase in [11] was 1.83% (inactive). In experiment [15], the RAM network inhibition is 5.71% (inactive).

As for `CC(=O)c1ccc(NC(=O)C2CCN(S(=O)(=O)c3cccc4cccnc34)CC2)cc1`, the viability in experiment [1] was 97.5%; in [3] it was 97.5% (inactive); in experiment [4], 100% (inactive); in experiment [5], 84.3% (inactive); in experiment [6] (setting [16]), 89.4%; in [6] (setting [17]) it was 84.3%. In addition, the viability in [12] was 107% (inactive); in [13] it was 99.8% (inactive). Also, the Her2 level in [2] is 117% (inactive). The differential viability (reversal) in [6] (H69AR cells + 2 uM doxorubicin) is -5.16% (inactive). Besides, the figures for the inhibition in [7], in experiment [8] and in experiment [14] were -2.67% (inactive), -5% (inactive) and 1.35% (inactive), respectively. Also, the growth inhibition was -5.1% (inactive) in [9] and -5.57% (inactive) in experiment [10]. For the same compound, the viability increase in [11] is -1.12% (inactive). Besides, in experiment [15], the RAM network inhibition was 8.91% (inactive).

As to `COc1cccc(CNC(=O)Cn2c(=O)oc3ccccc32)c1OC`, the viability is 110% in experiment [1]; 110% (inactive) in experiment [3]; 89.8% (inactive) in [4]; 92.3% (inactive) in experiment [5]; 92.2% in experiment [6] (setting [16]); 92.3% in [6] (setting [17]). In addition, the viability in experiment [12] is 104% (inactive); in experiment [13], 91% (inactive). In experiment [2], the Her2 level was 99% (inactive). In [6] (H69AR cells + 2 uM doxorubicin), the differential viability (reversal) is 0.115% (inactive). The inhibition in [7] is -6.27% (inactive); in experiment [8] it was -0.67% (inactive); in [14], 0.75% (inactive). The growth inhibition in experiment [9] is -9.48% (inactive); in experiment [10] it was -12.4% (inactive). Further, the viability increase in experiment [11] was -0.35% (inactive). In addition, the RAM network inhibition in [15] is -0.26% (inactive).

As for `CCn1cc(C(=O)NCCC2=CCCCC2)c(=O)c2cc(S(=O)(=O)N(C)C)ccc21`, the viability in experiment [1] was 82.5%; in experiment [3], 82.5% (inactive); in experiment [4], 70.4% (inactive); in [5] it was 71.7% (inactive); in experiment [6] (setting [16]) it was 62.1%; in experiment [6] (setting [17]) it was 71.7%. Further, the viability in experiment [12] was 86.4% (inactive); in [13], 72.6% (inactive). In addition, the Her2 level in experiment [2] was 98.5% (inactive). For the same compound, the differential viability (reversal) in experiment [6] (H69AR cells + 2 uM doxorubicin) was 9.64% (inactive). The values for the inhibition in experiment [7], in [8] and in experiment [14] were -4.67% (inactive), -3.61% (inactive) and 1.37% (inactive), respectively. Moreover, the values for the growth inhibition in experiment [9] and in [10] were -14.2% (inactive) and -29.6% (inactive), respectively. The viability increase in [11] is -4.4% (inactive). Moreover, the RAM network inhibition in experiment [15] was 1.83% (inactive).
